Drawing on PubChem BioAssay AID1259420 (Broad Institute, 2018), this text covers max activity for 70 compounds.

Several values for one entry are separate records, joined by “and”; a condition that tells them apart may be missing. Identical values can stand only once. Hit rate of the full screen: of about 1,000 compounds, about 250 (25%) were called active. Another 31% or so got no clear call; they are omitted. Only a sample is shown. Results with a measured potency or affinity are listed apart. Unmarked numbers belong to inactive results. How the calls were made is not given here.

The nature of the assay: T. gondii intracellular growth, IFN-gamma absent, dose response, cell-based (AID 1259420).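 Further: host cells were HeLa; final incubation lasted 72 hours.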 As to conditions: Toxoplasma gondii growth in host cells, no IFN-gamma; at 19.5 µM unless noted.
`Cn1nc2c(c1C(=O)Nc1ccc(N3CCCCC3)c(F)c1)CCCC2`: the max activity is 25.8% [at 10 µM].

With `Cc1ccccc1-c1ccc([C@H]2[C@@H](CO)N3C(=O)CN(C(=O)c4ccncc4)C[C@@H]23)cc1`, the max activity was -13.9% [at 0.16 µM].

As for `CN(C)C1CCN(Cc2cccc(C#N)c2)C(C(=O)O)C1` (stereo not given), the max activity is 8.23%.

Consider `Cc1nnsc1CN(C)Cc1[nH]c2ccc(F)cc2c1C`, for which the max activity was 12.6% [at 0.16 µM].

With `CC(C)NC(=O)N1CC(=O)N2[C@H](CO)[C@H](c3ccc(/C=C/c4ccccc4)cc3)[C@@H]2C1`, the max activity is 20.9%.

Consider `COc1ccc(-c2ccc([C@H]3[C@H]4CN(Cc5ccccc5)CC(=O)N4[C@H]3CO)cc2)cc1`, for which the max activity was 43.4%.

Consider `COc1ccc(-c2nc(NCCN3CCOCC3)c3ccccc3n2)cc1`, for which the max activity was 8.12%.

On to `COc1ccc(-c2nc(NCCN3CCN(C)CC3)c3ccccc3n2)cc1`, for which the max activity is 12.8%.

In the case of `COc1ccc(-c2nc(NCCN3CCC(C)CC3)c3ccccc3n2)cc1`, the max activity is 5.6% [at 10 µM].

For the compound `COc1ccc(-c2nc(NCCCN3CCCC3)c3ccccc3n2)cc1`, the max activity is 7.2%.

With `CC(c1cc2ccccc2s1)N(O)C(N)=O` (stereo not given), the max activity was -4.76% [at 5 µM].

Take `CN1[C@H](CO)[C@@H]2c3ccccc3N(C(=O)C3CCCCC3)C[C@@H]21`: the max activity is -10.7% [at 0.3 µM].

Take `O=S(=O)(c1ccccc1)N1CCCCN2[C@@H](CO)[C@H](c3ccc(C#CC4CCCC4)cc3)[C@@H]2C1`: the max activity was 49.6%.

In the case of `C/C=C/c1ccc([C@@H]2[C@@H](CO)N3CCCCN(CCC(F)(F)F)C[C@@H]23)cc1`, the max activity is 39.6%.

As to `C/C=C/c1ccc([C@H]2[C@@H](CO)N3CCCCN(S(=O)(=O)c4ccc(OC)cc4)C[C@H]23)cc1`, the max activity is 19.6%.

In the case of `O=S(=O)(c1cccs1)N1CCCCN2[C@@H](CO)[C@@H](c3ccc(/C=C/c4ccccc4)cc3)[C@@H]2C1`, the max activity was 38.2%.

For the compound `CCC[C@@]1(CCc2ccccc2)CC(=O)C([C@H](CC)c2cccc(NS(=O)(=O)c3ccc(C(F)(F)F)cn3)c2)C(=O)O1` (stereo not given in full), the max activity is 6.55% [at 10 µM].

Take `Cc1ccc(-c2ccc([C@H]3[C@@H](CO)N4C(=O)CN(C(=O)NC(C)C)C[C@@H]34)cc2)cc1`: the max activity was -19.8% [at 5 µM].

For the compound `COCCC(=O)c1cc2c(s1)CCN2Cc1cccnc1`, the max activity is -10.9% [at 0.6 µM].

With `CN1CCC(=C2c3ccccc3C=Cc3ccccc32)CC1`, the max activity is 23.8%.

As to `N#C[C@H]1[C@@H](c2ccc(C3=CCCCC3)cc2)[C@@H](CO)N1C(=O)Nc1ccccc1F`, the max activity is 15.8% [at 10 µM].

Turning to `N#C[C@@H]1[C@H](c2ccc(C#Cc3cccc(F)c3)cc2)[C@H](CO)N1C(=O)C1CCOCC1`, the max activity is 23.4%.

Consider `COc1cccc(C#Cc2ccc([C@H]3[C@@H](C#N)N(C(=O)c4ccccn4)[C@@H]3CO)cc2)c1`, for which the max activity is 21.5%.

As to `N#C[C@H]1[C@@H](c2ccc(-c3cccnc3)cc2)[C@@H](CO)N1C(=O)Nc1ccc(F)cc1`, the max activity is 7.86%.

`N#C[C@H]1[C@H](c2ccc(C#Cc3cccc(F)c3)cc2)[C@@H](CO)N1C(=O)C1CCOCC1`: the max activity is 10.6%.

For `CCCNC(=O)N1C[C@@H]2N[C@H](C1)C2c1ccc(-c2ccccc2C)cc1` (stereo not given in full), the max activity is 14.1% and 25.2%.

Consider `N#C[C@H]1[C@H](c2ccc(C#Cc3ccccc3F)cc2)[C@@H](CO)N1C(=O)c1cccnc1`, for which the max activity was -12.3% [at 10 µM].

For the compound `COc1ccc(-c2ccc([C@H]3[C@H](C#N)N(C(=O)NC(C)C)[C@H]3CO)cc2)cc1`, the max activity is 23.7%.

`CC(C)C#Cc1ccc([C@@H]2[C@H]3CN(S(=O)(=O)c4ccccc4)CC(=O)N3[C@H]2CO)cc1`: the max activity is 15.9%.

Take `CN1C[C@H]2CN(Cc3ccc4c(c3)OCO4)CCC[C@@]2(C(=O)O)C1`: the max activity was -10.3% [at 5 µM].

As to `CS(=O)(=O)N1CC(=O)N2[C@H](CO)[C@@H](c3ccc(C#CCC4CCCC4)cc3)[C@@H]2C1`, the max activity was 58.7%.

For `CC(C)C#Cc1ccc([C@H]2[C@H](CO)N3C(=O)CN(C(=O)NC4CCCC4)C[C@@H]23)cc1`, the max activity is -11.2%.

For the compound `COc1ccccc1-c1ccc([C@H]2[C@H](CO)N[C@@H]2C#N)cc1`, the max activity is 29.5%.

Regarding `COc1ccccc1C#Cc1ccc([C@H]2[C@@H](CO)N3CCCCN(C(=O)C4CCC4)C[C@@H]23)cc1`, the max activity is -3.84% [at 0.16 µM].

Regarding `COc1ccccc1C#Cc1ccc([C@@H]2[C@@H](CO)N3CCCCN(C(=O)C4CCC4)C[C@H]23)cc1`, the max activity was 18.4% [at 10 µM].

Consider `N#Cc1cccc(-c2ccc([C@H]3[C@H]4CN(Cc5ccccc5F)CCCCN4[C@H]3CO)cc2)c1`, for which the max activity was 25.1%.

`N#Cc1cccc(-c2ccc([C@@H]3[C@H]4CN(Cc5ccccc5F)CCCCN4[C@H]3CO)cc2)c1`: the max activity was -16.7% [at 0.6 µM].

On to `O=C(C1CCC1)N1C[C@@H]2N[C@H](C1)C2c1ccc(/C=C/c2ccccc2)cc1` (stereo not given in full), for which the max activity was -22.2% [at 0.3 µM].

As to `NCCNC(=O)c1nc(-c2ccc(Br)o2)no1`, the max activity is 7.54% [at 0.08 µM].

On to `O=C(Cc1cccnc1)N1CC(=O)N2[C@@H](CO)[C@H](c3ccc(C4=CCCCC4)cc3)[C@@H]2C1`, for which the max activity was 18.9% [at 0.16 µM].

Regarding `Cc1nc2c(cnn2-c2ccccc2)c(=O)n1-c1cccc2ccccc12`, the max activity is -11.1% [at 10 µM].

As to `CCS(=O)(=O)N1CCc2nc(-c3cccc(F)c3)nc(NC3CC3)c2C1`, the max activity is -10.7% [at 2.6 µM].

Turning to `COCC1(C(=O)N2CCc3c(nc(-c4ccccc4)[nH]c3=O)C2)CCC1`, the max activity is 24.5%.

With `Cc1ccc(CN2C[C@@H]3C[C@H](C(=O)Nc4ccccc4)[C@@H](C2)O3)cc1`, the max activity was 4.12% [at 0.6 µM].

`CC(C)CNC(=O)[C@H]1C[C@H]2CN(Cc3cccc(Cl)c3)C[C@H]1O2`: the max activity was 13.8% [at 0.3 µM].

Regarding `CC(C)(C)c1nc2ccccc2c2nnc(SCc3ccccn3)n12`, the max activity is 9.04% [at 0.3 µM].

With `CN1CCN(Cc2cnc3n2CCN(CC2CCOCC2)C3)CC1`, the max activity was 22.9% [at 1.2 µM].

With `CN(C)C(=O)CN1CCOCC2(CCN(CC3CCOC3)CC2)C1` (stereo not given), the max activity was 12.7%.

As for `CN1CCCN(C(=O)c2cc3c(c4ccccc4n3CC3CC3)n2S(C)(=O)=O)CC1`, the max activity is 25.4%.

For the compound `O=C(c1cnccn1)N1CC(=O)N2[C@H](CO)[C@H](c3ccc(/C=C/c4ccccc4)cc3)[C@@H]2C1`, the max activity is 9.53% [at 10 µM].

For `COC12CC(COC(=O)c3cncc(Br)c3)CN(C)C1Cc1cn(C)c3cccc2c13` (stereo not given), the max activity is -18.1% [at 1.2 µM].

As to `CC(=O)NCc1nnn2c1CN(c1ncccn1)CCC2`, the max activity is -8.02% [at 0.6 µM] and 9.77% [at 0.6 µM].

For `CC(C)NC(=O)N1CC[C@@H]2[C@H]1c1cc(-c3ccc(F)cc3)ccc1N(C)[C@H]2CO`, the max activity is 11.4% [at 10 µM].

For the compound `CCC(=O)N1CC[C@@H]2[C@@H](CO)N(C)c3ccc(-c4ccc(C#N)cc4)cc3[C@@H]21`, the max activity was -14.1% [at 1.2 µM].

In the case of `CN1c2ccc(C#Cc3cccnc3)cc2[C@@H]2[C@@H](CCN2C(=O)c2cccc(F)c2)[C@H]1CO`, the max activity is 5.34%.

Consider `COc1ccc(-c2ccc3c(c2)[C@@H]2[C@@H](CCN2C(=O)c2ccncc2)[C@H](CO)N3C)cc1`, for which the max activity was -18.6% [at 5 µM].

`COc1cccc(-c2ccc3c(c2)[C@@H]2[C@@H](CCN2C(=O)c2ccccc2F)[C@@H](CO)N3C)c1`: the max activity is 24%.

`CCC(=O)N1CC[C@@H]2[C@H]1c1cc(-c3ccc(C#N)cc3)ccc1N(C)[C@H]2CO`: the max activity was -11.1% [at 0.6 µM].

Consider `NC(N)=N/N=C/c1c(Cl)cccc1Cl`, for which the max activity was -13.6% [at 2.35 µM].

Consider `C=CCN1C(=O)CCCC12CCCN(S(=O)(=O)Cc1ccccc1)C2` (stereo not given), for which the max activity is -8.38% [at 10 µM].

For `CN(C)CCNC(=O)c1c2c(NCc3cccnc3)ncnc2n2ccccc12`, the max activity was 8.13% [at 10 µM].

`CCN1Cc2c(C(=O)Nc3ccc(C)cc3)ncn2-c2ccccc2S1(=O)=O`: the max activity is -12.3% [at 0.16 µM].

For the compound `CC(C)N1c2ccc(F)cc2[C@@H]2CN(C(=O)c3ccco3)CC[C@H]21`, the max activity is 9.4%.

For `Cc1ccccc1-c1ccc([C@@H]2[C@@H](CO)N3CCCCN(S(=O)(=O)Cc4ccccc4)C[C@H]23)cc1`, the max activity is 6.43% [at 10 µM].

As to `Cc1ccoc1C(=O)N1CC[C@H]2CO[C@@H](CN3CCN(C)CC3)[C@@H]2C1`, the max activity was -13%.

Turning to `COc1ccc(C[C@H]2CN(C(=O)c3ccnn3C)CC[C@H]2OC)cc1`, the max activity is -12.6% [at 5 µM].

On to `O=C(Nc1ccccc1)[C@@H]1[C@@H](CO)[C@@H]2Cn3c(ccc(C4=CCCCC4)c3=O)[C@@H]2N1Cc1cocn1`, for which the max activity is -11.6% [at 10 µM].

Turning to `CCOCC1CC2(CCN(C(=O)COc3ccc(C)cc3)CC2)CO1` (stereo not given), the max activity is -10.4% [at 5 µM].

`CCN1CC2(CCN(C(=O)COc3ccccc3)CC2)COc2ccccc2S1(=O)=O`: the max activity is -3.38% [at 2.6 µM].

As for `CC(C)n1ncc(NC(=O)Cn2ccc(-c3ccc(C(F)(F)F)cc3)n2)n1`, the max activity is -7.47% [at 0.3 µM].
